Assay results from PubChem BioAssay (NCI).
This is part of a sample that, as a whole, favours compounds with a hit. Of some 83,000 tested, about 20% had one in any assay.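 Plates (96-well) were seeded with cells, treated with compound at one concentration, and incubated for 48 hours before percent growth was determined.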

How the values were obtained:
Assay in all cases: NCI-60 one-dose screen, 48 h (100 = growth as untreated, 0 = no growth, -100 = all killed)
Settings in all cases: 10 µM; active means growth percent below 10; inactive means the rest
NCI-H23 lung = test system: NCI-H23 lung
NCI-H226 lung = test system: NCI-H226 lung
NCI-H322M lung = test system: NCI-H322M lung
HOP-62 NSCLC = test system: HOP-62 NSCLC
NCI-H460 lung = test system: NCI-H460 lung
HOP-92 NSCLC = test system: HOP-92 NSCLC
NCI-H522 lung = test system: NCI-H522 lung
A549/ATCC NSCLC = test system: A549/ATCC NSCLC
786-0 renal = test system: 786-0 renal
COLO 205 colon = test system: COLO 205 colon

Measured: growth

c1ccc(Sc2ccccc2)cc1
inactive: NCI-H23 lung 105% | NCI-H226 lung 103% | NCI-H322M lung 118% | HOP-62 NSCLC 104% | NCI-H460 lung 106% | HOP-92 NSCLC 90.9% | NCI-H522 lung 139% | A549/ATCC NSCLC 96.6% | 786-0 renal 113% | COLO 205 colon 115%

COc1ccc(C2OC(N)=C(O)C2=O)cc1OC (stereo not given)
inactive: NCI-H23 lung 102% | NCI-H226 lung 97.5% | NCI-H322M lung 102% | HOP-62 NSCLC 105% | NCI-H460 lung 110% | HOP-92 NSCLC 98% | NCI-H522 lung 93.6% | A549/ATCC NSCLC 118% | 786-0 renal 101% | COLO 205 colon 125%

Oc1ccccc1-c1nnco1
inactive: NCI-H23 lung 94.9% | NCI-H226 lung 93.1% | NCI-H322M lung 89.9% | HOP-62 NSCLC 81.5% | NCI-H460 lung 104% | HOP-92 NSCLC 97% | NCI-H522 lung 91% | A549/ATCC NSCLC 98.9% | 786-0 renal 90.6% | COLO 205 colon 103%

CCOC(=O)C(=O)C=P(c1ccccc1)(c1ccccc1)c1ccccc1
inactive: NCI-H23 lung 99.4% | NCI-H226 lung 108% | NCI-H322M lung 98.2% | HOP-62 NSCLC 98.1% | NCI-H460 lung 103% | HOP-92 NSCLC 96.5% | NCI-H522 lung 90.1% | A549/ATCC NSCLC 100% | 786-0 renal 101% | COLO 205 colon 110%

COC(=O)c1[nH]c(=O)c(C#N)c(C(=O)OC)c1C(=O)c1ccccc1
inactive: NCI-H23 lung 95.4% | NCI-H226 lung 97.7% | NCI-H322M lung 101% | HOP-62 NSCLC 94.2% | NCI-H460 lung 102% | HOP-92 NSCLC 101% | NCI-H522 lung 99.7% | A549/ATCC NSCLC 93.7% | 786-0 renal 100% | COLO 205 colon 123%

c1ccc(/C(=N\N=C(/c2ccccc2)c2cccs2)c2cccs2)cc1
inactive: NCI-H23 lung 97.3% | NCI-H226 lung 89.3% | NCI-H322M lung 83.1% | HOP-62 NSCLC 102% | NCI-H460 lung 105% | HOP-92 NSCLC 92% | NCI-H522 lung 83.1% | A549/ATCC NSCLC 105% | 786-0 renal 84.8% | COLO 205 colon 99.3%

Cc1ccc(N)cc1[N+](=O)[O-]
inactive: NCI-H23 lung 97.1% | NCI-H226 lung 114% | NCI-H322M lung 129% | HOP-62 NSCLC 99.5% | NCI-H460 lung 109% | HOP-92 NSCLC 90% | NCI-H522 lung 94.5% | A549/ATCC NSCLC 100% | 786-0 renal 108% | COLO 205 colon 110%

COS(=O)(=O)c1ccc(Br)cc1
inactive: NCI-H23 lung 97.6% | NCI-H226 lung 101% | NCI-H322M lung 118% | HOP-62 NSCLC 95.6% | NCI-H460 lung 115% | HOP-92 NSCLC 98.1% | NCI-H522 lung 104% | A549/ATCC NSCLC 103% | 786-0 renal 111% | COLO 205 colon 104%

COc1ccc(C2(O)CCCCC2)cc1
inactive: NCI-H23 lung 97.9% | NCI-H226 lung 92.1% | NCI-H322M lung 105% | HOP-62 NSCLC 102% | NCI-H460 lung 105% | HOP-92 NSCLC 73.2% | NCI-H522 lung 99.7% | A549/ATCC NSCLC 101% | 786-0 renal 98.5% | COLO 205 colon 112%

CN(C)Cc1cc(C(C)(C)CC(C)(C)C)ccc1O
inactive: NCI-H23 lung 91% | NCI-H226 lung 91.2% | NCI-H322M lung 100% | HOP-62 NSCLC 91.6% | NCI-H460 lung 100% | HOP-92 NSCLC 77.1% | NCI-H522 lung 68.4% | A549/ATCC NSCLC 111% | 786-0 renal 92.9% | COLO 205 colon 97.1%

FC(F)(F)c1ccc2c(c1)N(CCCN1CCN(C3CC3)CC1)c1ccccc1S2
inactive: NCI-H23 lung 27% | NCI-H226 lung 75.4% | NCI-H322M lung 112% | HOP-62 NSCLC 95.7% | NCI-H460 lung 24.4% | HOP-92 NSCLC 51.1% | NCI-H522 lung 28.7% | A549/ATCC NSCLC 67.3% | 786-0 renal 63.9% | COLO 205 colon 79.9%

OCCN(CCO)C(=S)S
inactive: NCI-H23 lung 102% | NCI-H226 lung 103% | NCI-H322M lung 103% | HOP-62 NSCLC 108% | NCI-H460 lung 112% | HOP-92 NSCLC 109% | NCI-H522 lung 101% | A549/ATCC NSCLC 94% | 786-0 renal 101% | COLO 205 colon 114%

Cc1nc2c(ccc3ccccc32)s1
inactive: NCI-H23 lung 98% | NCI-H226 lung 109% | NCI-H322M lung 116% | HOP-62 NSCLC 103% | NCI-H460 lung 115% | HOP-92 NSCLC 93.7% | NCI-H522 lung 103% | A549/ATCC NSCLC 98.6% | 786-0 renal 101% | COLO 205 colon 110%

COC(=O)/C=C\C(=O)OC
inactive: NCI-H23 lung 106% | NCI-H226 lung 114% | NCI-H322M lung 125% | HOP-62 NSCLC 113% | NCI-H460 lung 111% | HOP-92 NSCLC 95.4% | NCI-H522 lung 89.2% | A549/ATCC NSCLC 100% | 786-0 renal 103% | COLO 205 colon 118%

CNC(=S)NC(C)(C)C
inactive: NCI-H23 lung 104% | NCI-H226 lung 102% | NCI-H322M lung 98.4% | HOP-62 NSCLC 101% | NCI-H460 lung 113% | HOP-92 NSCLC 83.1% | NCI-H522 lung 98% | A549/ATCC NSCLC 98.3% | 786-0 renal 101% | COLO 205 colon 119%
